# ± gives the standard deviation of the averaged measurements.
# Biological target: T1, MurD (UniProt P14900)
# T1 sequence (whole entry): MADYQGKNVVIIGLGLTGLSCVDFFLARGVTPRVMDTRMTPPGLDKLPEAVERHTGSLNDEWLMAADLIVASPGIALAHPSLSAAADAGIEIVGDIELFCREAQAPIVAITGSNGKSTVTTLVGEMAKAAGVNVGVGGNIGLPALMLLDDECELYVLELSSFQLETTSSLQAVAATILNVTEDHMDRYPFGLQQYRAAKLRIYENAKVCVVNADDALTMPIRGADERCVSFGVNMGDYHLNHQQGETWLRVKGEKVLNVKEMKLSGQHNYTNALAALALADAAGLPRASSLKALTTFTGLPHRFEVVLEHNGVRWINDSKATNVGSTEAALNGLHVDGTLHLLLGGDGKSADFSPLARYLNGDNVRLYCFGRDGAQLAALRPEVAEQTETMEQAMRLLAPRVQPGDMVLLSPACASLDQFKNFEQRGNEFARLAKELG
# Assay: relative enzymatic activity vs untreated control (fraction); higher = less inhibition
# Details: 100 µM; incubation time: 2 h at 37 C
# Method: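 In vitro enzymatic inhibition assays (ProFoldin kits) for 12 purified essential E. coli enzymes or complexes, each treated with 218 active antibacterial compounds at 100 µM for 2 h at 37°C. Read-outs were fluorescence or absorbance (phosphate detection, dye binding), converted to activity via standard curves and expressed relative to untreated DMSO controls.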
row,SMILES,relative enzymatic activity
1,Oc1cc(Cl)ccc1Oc1ccc(Cl)cc1Cl,0.759 ± 0.41
2,Cc1nc2c(=O)n(C)c(=O)nc-2n(C)n1,0.174 ± 0.24
3,O=[N+]([O-])c1ccc(N(CCO)CCO)c2c1no[n+]2[O-],0.623 ± 0.41
4,CC(=O)Oc1ccc(Cl)c2cccnc12,0.611 ± 0.41
5,C[CH2][Hg][S]c1ccccc1C(=O)[O-].[Na+],0.657 ± 0.43
6,CN(C)[C@@H]1C(=O)[C@@H](C(N)=O)C(=O)[C@@]2(O)C(=O)[C@H]3C(=O)c4c(O)ccc(Cl)c4[C@@](C)(O)[C@H]3C[C@@H]12,0.607 ± 0.41
7,O=C1C=C2C(=CCOC2O)O1 (centres undefined),0.611 ± 0.42
8,Cc1c(N)nc([C@H](CC(N)=O)NC[C@@H](N)C(N)=O)nc1C(=O)N[C@H](C(=O)N[C@@H](C)[C@H](O)[C@@H](C)C(=O)N[C@@H](C(=O)NCCc1nc(-c2nc(C(=O)NCCC[S+](C)C)cs2)cs1)[C@@H](C)O)[C@@H](O[C@H]1O[C@H](CO)[C@H](O)[C@@H](O)[C@H]1O[C@H]1O[C@H](CO)[C@@H](O)[C@H](OC(N)=O)[C@@H]1O)c1cnc[nH]1,0.624 ± 0.45
9,CN[C@H]1C[C@@H](N)[C@H](O)[C@@H](O[C@@H]2O[C@H](CO)[C@H](O)[C@@H]3O[C@@]4(O[C@H]23)O[C@H]([C@@H](N)CO)[C@H](O)[C@H](O)[C@H]4O)[C@@H]1O,0.592 ± 0.39
10,CC(=O)[O][Hg][c]1ccccc1,0.226 ± 0.14
11,CN1C(=O)[C@]23CC4=CC=C[C@H](O)[C@H]4N2C(=O)[C@@]1(CO)SS3,0.574 ± 0.39
12,Cc1c(N)nc([C@H](CC(N)=O)NC[C@@H](N)C(N)=O)nc1C(=O)N[C@H](C(=O)N[C@@H](C)[C@H](O)[C@@H](C)C(=O)N[C@@H](C(=O)NCCc1nc(-c2nc(C(=O)NCCC[S+](C)C)cs2)cs1)[C@@H](C)O)[C@@H](O[C@H]1O[C@H](CO)[C@H](O)[C@@H](O)[C@H]1O[C@H]1O[C@H](CO)[C@@H](O)[C@H](OC(N)=O)[C@@H]1O)c1c[nH]cn1,0.969 ± 0.9
13,CN(C)[C@@H]1C(=O)C(C(N)=O)=C(O)[C@@]2(O)C(O)=C3C(=O)c4c(O)cccc4[C@](C)(O)[C@H]3C[C@@H]12,0.606 ± 0.43
14,Cn1ncnc2c(=O)n(C)c(=O)nc1-2,0.598 ± 0.36
15,CN(C)[C@@H]1C(=O)[C@H](C(N)=O)C(=O)[C@@]2(O)C(=O)[C@@H]3C(=O)c4c(O)cccc4[C@@](C)(O)[C@H]3C[C@@H]12,0.603 ± 0.41
16,[O-][n+]1ccccc1[S][Zn][S]c1cccc[n+]1[O-],0.587 ± 0.4
17,CCCCCCCCCCCCCCCC[n+]1ccccc1,0.191 ± 0.13
18,CNC1C(O)C(OC2C(N)CC(N)C(OC3OC(C(C)O)C(O)C(O)C3N)C2O)OCC1(C)O (centres undefined),0.592 ± 0.38
19,CCCCCCCCCCCCCCCC[n+]1ccccc1.[Cl-],0.0847 ± 0.0065
20,CCn1cc(C(=O)[O-])c(=O)c2cc3c(cc21)OCO3.[K+],0.598 ± 0.42
21,CCCCCCCCCCCCCCCC[N+](C)(C)C.[Br-],0.256 ± 0.17
22,COP(=S)(OC)Oc1cc(Cl)c(Cl)cc1Cl,0.655 ± 0.44
23,O=[N+]([O-])C(Br)(CO)CO,0.486 ± 0.48
24,O=S(=O)(O)O.Oc1cccc2cccnc12,0.564 ± 0.35

# Source: the supplement of paper PMC9446081
